In PubChem BioAssay (NCI):
Several values for one entry are separate records, joined by “and”; a condition that tells them apart may be missing. Equal values may be shown once. About 83,000 compounds went through this panel and 20% of them were active in at least one assay; those are over-represented in the sample as a whole.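 Method: cells in 96-well plates; compound added at one concentration; 48 h incubation; percent growth measured; values under 10 scored active.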 Activity calls are given as the source filed them.

Experiments:
Assay in all cases: NCI-60 one-dose screen, 48 h (100 = growth as untreated, 0 = no growth, -100 = all killed)
[1] = system: EKVX NSCLC
[2] = system: SN12C renal
[3] = system: UO-31 renal
[4] = system: TK-10 renal
[5] = system: ACHN renal
[6] = system: CAKI-1 renal
[7] = system: A498 renal
[8] = system: CCRF-CEM leukemia
[9] = system: MOLT-4 leukemia
[10] = system: SR leukemia
[11] = system: RPMI-8226 leukemia
[12] = system: OVCAR-8 ovarian
[13] = system: OVCAR-5 ovarian
[14] = system: OVCAR-4 ovarian
[15] = system: SK-OV-3 ovarian
[16] = system: IGROV1 ovarian
[17] = system: OVCAR-3 ovarian
[18] = system: HS 578T breast
[19] = system: NCI/ADR-RES ovarian

Measured: growth

O=C(NC(=S)Nc1ccccn1)c1ccccc1
inactive: [1]; 10 µM 74.8% | [2]; 10 µM 97.1% | [3]; 10 µM 93.9% | [4]; 10 µM 125% | [5]; 10 µM 95.1% | [6]; 10 µM 82% | [7]; 10 µM 70.5% | [8]; 10 µM 62.2% | [9]; 10 µM unless noted 93.1% | [10]; 10 µM 112% | [11]; 10 µM 60.4% | [12]; 10 µM 103% | [13]; 10 µM 89.1% | [14]; 10 µM 62.7% | [15]; 10 µM 107% | [16]; 10 µM 78.7% | [17]; 10 µM 98% | [18]; 10 µM 88.8% | [19]; 10 µM 55.3%

CC(=O)O[C@H]1C(=O)[C@@]2(C)[C@H]([C@H](OC(=O)c3ccccc3)[C@]3(O)C[C@H](OC(=O)[C@H](O)[C@@H](NC(=O)c4ccccc4)c4ccccc4)C(C)=C1C3(C)C)[C@]1(OC(C)=O)CO[C@@H]1C[C@@H]2O
active: [8]; 2.5 µM 2.13% | [8]; 5 µM 5.52% | [8]; 10 µM 7.71% and 5.2% | [10]; 2.5 µM 7.15% | [10]; 5 µM 9.15% | [11]; 0.01 µM -10.5% | [11]; 5 µM 1.39% | [11]; 10 µM -42.3% and 8.81% | [12]; 2.5 µM 4.98% | [13]; 2.5 µM 9.17% | [17]; 0.01 µM -6.94% | [17]; 2.5 µM -5.62% | [17]; 5 µM -2.89% | [17]; 10 µM 0.613% and 0.903% | [18]; 0.01 µM -47.1% | [18]; 2.5 µM -18.5% | [18]; 5 µM -14.2% | [18]; 10 µM -14.9% and 2.62% | [19]; 10 µM -0.311% and 9.92%
-24.8% (active) and 39.1% (inactive): [16]; 10 µM
inactive: [1]; 0.01 µM 60.7% | [1]; 2.5 µM 35% | [1]; 5 µM 40.5% | [1]; 10 µM 47.1% and 41.5% | [2]; 0.01 µM 46.3% | [2]; 2.5 µM 25.5% | [2]; 5 µM 32% | [2]; 10 µM 55.6% and 33.2% | [3]; 0.01 µM 103% | [3]; 2.5 µM 42.6% | [3]; 5 µM 42.7% | [4]; 0.01 µM 87.7% | [4]; 2.5 µM 44.7% | [4]; 5 µM 46.1% | [4]; 10 µM 18.4% and 43.6% | [5]; 0.01 µM 95.3% | [5]; 2.5 µM 42.4% | [5]; 5 µM 44.8% | [5]; 10 µM 25.4% and 43.1% | [6]; 0.01 µM 93.4% | [6]; 2.5 µM 22.2% | [6]; 5 µM 23.1% | [6]; 10 µM 25.1% and 23.4% | [7]; 0.01 µM 61.7% | [7]; 2.5 µM 74.4% | [7]; 5 µM 96.2% | [7]; 10 µM 93.6% and 52.1% | [8]; 0.01 µM 11.7% | [9]; 0.01 µM 48.2% | [9]; 10 µM 22.8% | [10]; 0.01 µM 19.1% | [11]; 2.5 µM 11.4% | [12]; 5 µM 11.6% | [12]; 10 µM 18.4% | [13]; 0.01 µM 20.6% | [13]; 5 µM 10.8% | [13]; 10 µM 41.8% and 13.7% | [14]; 0.01 µM 64.7% | [14]; 2.5 µM 56.9% | [14]; 5 µM 61.3% | [15]; 0.01 µM 52% | [15]; 2.5 µM 10.2% | [15]; 5 µM 16.2% | [15]; 10 µM 42.9% and 12.8% | [16]; 0.01 µM 39% | [16]; 2.5 µM 32.2% | [16]; 5 µM 35.2% | [19]; 0.01 µM 92.8% | [19]; 2.5 µM 50.7% | [19]; 5 µM 25.9%
-2.72% (active) and 12.2% (inactive): [10]; 10 µM
9.24% (active) and 39.3% (inactive): [3]; 10 µM
-13% (active) and 57.6% (inactive): [14]; 10 µM

CCOC(=O)[C@]1(Br)CC[C@@]1(Br)C(=O)OCC
inactive: [1]; 10 µM 99.5% | [2]; 10 µM 98.1% | [3]; 10 µM 61.5% | [4]; 10 µM 95.9% | [5]; 10 µM 78.9% | [6]; 10 µM 90.3% | [7]; 10 µM 115% | [8]; 10 µM 99.8% | [9]; 10 µM unless noted 36.8% | [11]; 10 µM 96.8% | [12]; 10 µM 95.6% | [13]; 10 µM 104% | [14]; 10 µM 101% | [15]; 10 µM 112% | [16]; 10 µM 52.1% | [17]; 10 µM 133% | [18]; 10 µM 102% | [19]; 10 µM 107%

O=C1c2ccccc2CCC1(Br)Br
inactive: [2]; 10 µM 28.3% | [3]; 10 µM 28% | [6]; 10 µM 18.7% | [7]; 10 µM 70.8% | [12]; 10 µM 38.6% | [13]; 10 µM 25.8% | [15]; 10 µM 95% | [16]; 10 µM 88.4% | [18]; 10 µM 69.4% | [19]; 10 µM 19.3%
active: [4]; 10 µM -11% | [5]; 10 µM -95.2% | [8]; 10 µM -22.2% | [9]; 10 µM unless noted -13.4% | [10]; 10 µM 0.0746% | [11]; 10 µM 1.08% | [14]; 10 µM -27.5% | [17]; 10 µM -69.6%

O=C(O)c1ccccc1.[Ag]
inactive: [1]; 10 µM 103% | [2]; 10 µM 102% | [3]; 10 µM 103% | [4]; 10 µM 109% | [5]; 10 µM 111% | [6]; 10 µM 90.2% | [8]; 10 µM 15.4% | [9]; 10 µM unless noted 102% | [10]; 10 µM 102% | [11]; 10 µM 96.9% | [12]; 10 µM 96.8% | [13]; 10 µM 102% | [14]; 10 µM 95% | [15]; 10 µM 109% | [16]; 10 µM 116% | [17]; 10 µM 113% | [18]; 10 µM 114% | [19]; 10 µM 93.2%
